Here are results for eight compounds from ChEMBL document CHEMBL1961873, “Compounds: GSK PKIS; Assays: Nanosyn kinase panel” (2012).

Molecules are shown by their SMILES.

The target of test [1] is T1, Inhibitor of nuclear factor kappa-B kinase subunit epsilon (Homo sapiens) (UniProt Q14164).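 Further: reported values are averaged percent inhibition figures against human IKKε.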
T1 sequence (whole entry): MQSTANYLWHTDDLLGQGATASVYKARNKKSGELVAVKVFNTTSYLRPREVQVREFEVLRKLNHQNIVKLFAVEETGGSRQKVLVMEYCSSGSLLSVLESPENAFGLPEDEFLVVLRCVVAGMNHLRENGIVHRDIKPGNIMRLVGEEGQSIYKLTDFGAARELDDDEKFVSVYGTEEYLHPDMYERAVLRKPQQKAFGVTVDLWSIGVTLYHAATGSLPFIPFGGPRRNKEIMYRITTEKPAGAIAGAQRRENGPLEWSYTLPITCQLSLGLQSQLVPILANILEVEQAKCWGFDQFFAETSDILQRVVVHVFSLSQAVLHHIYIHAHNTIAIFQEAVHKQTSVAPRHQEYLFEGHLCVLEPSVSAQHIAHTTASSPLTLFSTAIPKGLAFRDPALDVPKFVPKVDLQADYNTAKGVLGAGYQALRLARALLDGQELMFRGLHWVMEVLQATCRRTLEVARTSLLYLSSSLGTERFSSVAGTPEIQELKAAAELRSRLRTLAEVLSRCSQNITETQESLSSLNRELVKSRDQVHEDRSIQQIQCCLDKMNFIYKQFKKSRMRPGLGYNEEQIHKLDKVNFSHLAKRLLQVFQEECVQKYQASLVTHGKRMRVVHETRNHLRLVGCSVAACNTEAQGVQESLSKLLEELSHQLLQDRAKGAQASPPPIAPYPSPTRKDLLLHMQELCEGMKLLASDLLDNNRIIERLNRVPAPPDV
The settings on record: at 1 µM.

Test [2] has as its target T2, Serine/threonine-protein kinase Nek1 (Homo sapiens) (UniProt Q96PY6).
T2 sequence (whole entry): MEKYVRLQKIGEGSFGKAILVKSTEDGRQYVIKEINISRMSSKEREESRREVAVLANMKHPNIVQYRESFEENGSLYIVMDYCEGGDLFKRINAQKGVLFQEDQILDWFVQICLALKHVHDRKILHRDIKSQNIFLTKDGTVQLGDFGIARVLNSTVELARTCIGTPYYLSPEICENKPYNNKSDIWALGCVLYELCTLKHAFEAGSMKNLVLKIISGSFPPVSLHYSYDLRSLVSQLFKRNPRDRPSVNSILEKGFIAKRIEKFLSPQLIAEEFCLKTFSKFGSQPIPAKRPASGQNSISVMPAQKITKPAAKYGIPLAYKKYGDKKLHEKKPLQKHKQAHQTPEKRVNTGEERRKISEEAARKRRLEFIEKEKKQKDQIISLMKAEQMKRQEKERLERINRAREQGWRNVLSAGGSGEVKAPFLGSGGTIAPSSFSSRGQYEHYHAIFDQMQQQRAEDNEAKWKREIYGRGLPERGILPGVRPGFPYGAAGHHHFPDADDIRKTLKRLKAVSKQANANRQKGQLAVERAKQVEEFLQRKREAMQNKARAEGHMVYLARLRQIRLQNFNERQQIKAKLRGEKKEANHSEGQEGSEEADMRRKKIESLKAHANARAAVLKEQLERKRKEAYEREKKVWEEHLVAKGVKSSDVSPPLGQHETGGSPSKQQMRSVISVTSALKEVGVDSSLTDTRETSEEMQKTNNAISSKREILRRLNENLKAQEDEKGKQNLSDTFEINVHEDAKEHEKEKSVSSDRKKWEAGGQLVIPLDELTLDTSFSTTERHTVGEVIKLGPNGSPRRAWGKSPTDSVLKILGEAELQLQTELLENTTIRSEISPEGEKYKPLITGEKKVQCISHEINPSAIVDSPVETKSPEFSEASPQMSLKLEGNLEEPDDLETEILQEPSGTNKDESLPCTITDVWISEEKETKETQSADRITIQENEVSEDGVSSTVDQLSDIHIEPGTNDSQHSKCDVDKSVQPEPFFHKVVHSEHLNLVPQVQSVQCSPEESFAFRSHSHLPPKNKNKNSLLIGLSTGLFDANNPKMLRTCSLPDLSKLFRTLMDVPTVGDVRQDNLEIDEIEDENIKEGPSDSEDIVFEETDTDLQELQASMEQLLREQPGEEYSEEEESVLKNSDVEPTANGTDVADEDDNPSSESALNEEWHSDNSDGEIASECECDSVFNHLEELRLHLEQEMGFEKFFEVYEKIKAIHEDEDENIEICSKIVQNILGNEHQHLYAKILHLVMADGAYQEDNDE
The conditions noted are these: at 0.1 µM.

Test [3] addresses T2, Serine/threonine-protein kinase Nek1 (Homo sapiens). The conditions noted are these: at 1 µM.
Test [4] deals with T3, Serine/threonine-protein kinase Nek2 (Homo sapiens) (UniProt P51955).
T3 sequence (whole entry): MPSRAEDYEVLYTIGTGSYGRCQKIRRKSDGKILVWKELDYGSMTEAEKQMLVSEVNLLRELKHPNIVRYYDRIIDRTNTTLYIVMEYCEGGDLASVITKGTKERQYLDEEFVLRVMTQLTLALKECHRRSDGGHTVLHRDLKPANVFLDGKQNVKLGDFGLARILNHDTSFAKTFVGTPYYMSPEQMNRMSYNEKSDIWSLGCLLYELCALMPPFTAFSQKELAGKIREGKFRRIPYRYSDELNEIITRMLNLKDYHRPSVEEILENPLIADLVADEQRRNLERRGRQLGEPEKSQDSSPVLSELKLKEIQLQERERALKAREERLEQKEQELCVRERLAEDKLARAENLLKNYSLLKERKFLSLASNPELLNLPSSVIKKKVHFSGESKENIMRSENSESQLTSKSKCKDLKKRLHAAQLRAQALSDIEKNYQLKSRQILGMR
The settings on record: at 0.1 µM.

Test [5] concerns the target T3, Serine/threonine-protein kinase Nek2 (Homo sapiens). The settings on record: at 1 µM.
The target in test [6] is Serine/threonine-protein kinase Nek6 (Homo sapiens) (UniProt Q9HC98). The settings on record: at 0.1 µM.
Test [7] has the same target. The settings on record: at 1 µM.
Test [8] deals with Serine/threonine-protein kinase Nek7 (Homo sapiens) (UniProt Q8TDX7). The settings on record: at 0.1 µM.
Test [9] has the same target. The conditions noted are these: at 1 µM.
Test [10] deals with T4, Serine/threonine-protein kinase Nek9 (Homo sapiens) (UniProt Q8TD19).
T4 sequence (whole entry): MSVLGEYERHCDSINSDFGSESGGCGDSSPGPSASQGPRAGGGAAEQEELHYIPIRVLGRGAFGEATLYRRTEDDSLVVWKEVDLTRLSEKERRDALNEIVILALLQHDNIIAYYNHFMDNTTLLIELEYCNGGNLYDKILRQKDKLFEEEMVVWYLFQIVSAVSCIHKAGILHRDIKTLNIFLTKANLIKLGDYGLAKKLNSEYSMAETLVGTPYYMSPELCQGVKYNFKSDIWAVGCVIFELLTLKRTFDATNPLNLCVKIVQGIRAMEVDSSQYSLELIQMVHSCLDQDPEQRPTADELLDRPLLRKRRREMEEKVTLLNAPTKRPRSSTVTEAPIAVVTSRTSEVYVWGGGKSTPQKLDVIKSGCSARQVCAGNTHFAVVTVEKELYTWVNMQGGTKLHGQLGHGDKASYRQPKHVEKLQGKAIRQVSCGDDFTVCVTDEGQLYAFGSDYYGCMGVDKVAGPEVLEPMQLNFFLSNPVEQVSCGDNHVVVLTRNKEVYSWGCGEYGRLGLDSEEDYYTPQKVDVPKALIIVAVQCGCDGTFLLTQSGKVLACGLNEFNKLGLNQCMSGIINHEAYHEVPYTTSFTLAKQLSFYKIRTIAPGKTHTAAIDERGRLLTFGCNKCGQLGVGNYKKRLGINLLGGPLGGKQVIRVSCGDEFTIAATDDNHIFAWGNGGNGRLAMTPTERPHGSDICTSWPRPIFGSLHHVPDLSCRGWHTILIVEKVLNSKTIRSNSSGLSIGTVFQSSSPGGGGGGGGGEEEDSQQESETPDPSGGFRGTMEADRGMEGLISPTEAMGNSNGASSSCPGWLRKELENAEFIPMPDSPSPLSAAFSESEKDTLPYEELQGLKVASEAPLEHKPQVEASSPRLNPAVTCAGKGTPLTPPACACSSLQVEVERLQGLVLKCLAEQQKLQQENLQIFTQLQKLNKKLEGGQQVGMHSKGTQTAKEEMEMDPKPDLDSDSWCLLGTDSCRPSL
The conditions noted are these: at 0.1 µM.

Sequence of Serine/threonine-protein kinase Nek6 (Homo sapiens) (Q9HC98 whole entry): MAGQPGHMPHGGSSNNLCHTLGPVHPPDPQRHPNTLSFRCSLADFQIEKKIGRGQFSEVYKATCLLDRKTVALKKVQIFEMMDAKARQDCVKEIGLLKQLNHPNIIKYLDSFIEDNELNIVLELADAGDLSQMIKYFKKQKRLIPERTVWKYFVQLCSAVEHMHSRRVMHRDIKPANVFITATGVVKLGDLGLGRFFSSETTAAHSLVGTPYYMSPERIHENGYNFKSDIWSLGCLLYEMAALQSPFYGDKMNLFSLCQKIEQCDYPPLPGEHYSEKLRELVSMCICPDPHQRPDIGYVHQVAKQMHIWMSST
Sequence of Serine/threonine-protein kinase Nek7 (Homo sapiens) (Q8TDX7 whole entry, looked up): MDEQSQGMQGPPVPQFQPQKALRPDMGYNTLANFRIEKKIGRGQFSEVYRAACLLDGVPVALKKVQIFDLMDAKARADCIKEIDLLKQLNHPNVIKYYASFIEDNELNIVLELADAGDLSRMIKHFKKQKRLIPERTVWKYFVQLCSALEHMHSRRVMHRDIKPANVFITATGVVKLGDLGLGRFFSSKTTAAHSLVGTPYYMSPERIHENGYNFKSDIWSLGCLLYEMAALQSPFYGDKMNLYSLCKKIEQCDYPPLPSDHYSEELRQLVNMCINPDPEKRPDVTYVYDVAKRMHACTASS

For the compound `c1ccc(-c2nc3n(c2-c2ccc4c(c2)OCO4)CCC3)nc1`, the inhibition – broadly, the drop in the measured response relative to a control, in per cent – came to 1.63% in test [1]; 2.25% in [2]; 1.34% in test [3]; 2.03% in [4]; 3.36% in test [5]; 1.4% in [6]. The inhibition in [7] was -0.68%; in test [8], 4.7%; in [9] it was 3.16%; in test [10], 4.73%.
Turning to `COc1cc(N2CCN(C(C)C)CC2)ccc1Nc1nc(Nc2ccc(F)cc2C(N)=O)c2cc[nH]c2n1`, the inhibition in test [1] was 4.36%; in [2] it was 3.16%; in test [3], 11.2%; in [4], 3.34%; in test [5] it was 2.89%; in test [6], 2.32%. The inhibition in [7] was determined as 5.57%; in test [8] it was 2.07%; in [9], 7.1%; in test [10], 4.13%.
On to `Fc1ccc(-c2nn3ccccc3c2-c2ccncc2)cc1`, for which the inhibition in [1] is 0.04%; in test [2], 1.98%; in [3], 1.91%; in test [4] it was 1.2%; in test [5] it was 1.45%; in test [6], 0.37%. The inhibition in [7] stood at 1.47%; in test [8], 3.72%; in test [9], 2.56%; in test [10], 5.49%.
For the compound `COC(=O)c1sc(-n2cnc3cc(OC)c(OC)cc32)cc1OCc1ccccc1C(F)(F)F`, the inhibition in test [1] was 8.59%; in test [2], 2.43%; in [3], 0.28%; in [4] it was 4.46%; in [5], 3.83%; in test [6] it was -0.01%. Moreover, the inhibition in [7] is -1.32%; in [8], 6.92%; in [9] it was 4.66%; in test [10], 6.87%.
In the case of `COc1cccc(-n2ncc3c(N/N=C/c4ccc(F)cc4)ncnc32)c1`, the inhibition was 8.08% in [1]; 2.09% in [2]; 4.05% in test [3]; 3.93% in test [4]; 2.32% in test [5]; 2.71% in test [6]. For the same compound, the inhibition was 3.01% in [7], 1.25% in [8], 3.29% in [9] and 1.55% in test [10].
Take `COc1ccc2[nH]c3c4[nH]c5ccc(OC)cc5c4c4c(c3c2c1)C(=O)NC4=O`: the inhibition in test [1] amounted to 36.3%; in test [2], 0.76%; in [3], 1.99%; in test [4], 4.36%; in test [5] it was 5.74%; in test [6], 5.36%. Also, the inhibition in test [7] is 5.14%; in [8], 3.71%; in [9], 5.28%; in test [10] it was 2.96%.
With `CC(=O)NCc1cccc(C#Cc2cncnc2Nc2ccc(OCc3cccc(F)c3)c(Cl)c2)c1`, the inhibition in test [1] was -1%; in test [2], 0.64%; in test [3], 1.25%; in [4] it was 0.96%; in [5], 0.7%; in test [6], -1.02%. Further, the inhibition in test [7] was -2.65%; in [8], 4.09%; in [9], 2.44%; in [10], 0.38%.
For `CC(=O)Nc1cccc(C#Cc2cncnc2Nc2ccc(OCc3cccc(F)c3)c(Cl)c2)c1`, the inhibition is -0.15% in test [1]; 1.85% in [2]; 1.3% in test [3]; 1.33% in [4]; 2.68% in [5]; 1.9% in test [6]. Further, the inhibition in test [7] turned out to be 1.16%; in test [8], 2.97%; in test [9] it was 2.6%; in test [10], 1.96%.
